Hit rate of the full screen: of about 5,500 compounds, about 2,000 (36%) were called active. Inconclusive results (about 18%) are left out. Cut-off read from the data, not from the text of the source: active = normalized growth mostly below about 0.91 (no sharp cut-off); inconclusive = no clear call, values can overlap the other calls; inactive = mostly above about 0.92. The list shows a part of the results.
Experiment: chemical genetic growth profiling, strain panel (AID 1159580);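 note: tested at 20 µM; growth read once vehicle control cultures reached saturation at 30 °C; 1 = growth at the plate median or of vehicle wells; lower values mean less growth of the strain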
Settings: growth OD
[1] = S. cerevisiae deletion strains, locus YAL013W, strain DEP1, hits give low values
[2] = S. cerevisiae deletion strains, locus YBR229C, strain ROT2, hits give low values
[3] = S. cerevisiae deletion strains, locus YDL101C, strain DUN1, hits give low values
[4] = S. cerevisiae deletion strains, locus YDL134C, strain PPH21, hits give low values
[5] = S. cerevisiae deletion strains, locus YDR150W, strain NUM1, hits give low values
[6] = S. cerevisiae deletion strains, locus YEL061C, strain CIN8, hits give low values
[7] = S. cerevisiae deletion strains, locus YGR078C, strain PAC10, hits give low values
[8] = S. cerevisiae deletion strains, locus YHR030C, strain SLT2, hits give low values
[9] = S. cerevisiae deletion strains, locus YHR087W, strain rtc3, hits give low values
[10] = S. cerevisiae deletion strains, locus YJR043C, strain POL32, hits give low values
[11] = S. cerevisiae deletion strains, locus YJR075W, strain HOC1, hits give low values
[12] = S. cerevisiae deletion strains, locus YLR039C, strain RIC1, hits give low values
[13] = S. cerevisiae deletion strains, locus YLR058C, strain SHM2 (second series), hits give low values
[14] = S. cerevisiae deletion strains, locus YLR085C, strain ARP6, hits give low values
[15] = S. cerevisiae deletion strains, locus YLR262C, strain YPT6, hits give low values
[16] = S. cerevisiae deletion strains, locus YML094W, strain GIM5, hits give low values
[17] = S. cerevisiae deletion strains, locus YMR219W, strain ESC1, hits give low values
[18] = S. cerevisiae deletion strains, locus YMR263W, strain SAP30, hits give low values
[19] = S. cerevisiae deletion strains, locus YNL153C, strain GIM3, hits give low values
[20] = S. cerevisiae deletion strains, locus YNL298W, strain CLA4 (second series), hits give low values
[21] = S. cerevisiae deletion strains, locus YNL322C, strain KRE1, hits give low values
[22] = S. cerevisiae deletion strains, locus YNR030W, strain Alg12, hits give low values
[23] = S. cerevisiae deletion strains, locus YPL055C, strain LGE1, hits give low values
[24] = S. cerevisiae deletion strains, locus YPL241C, strain CIN2, hits give low values
[25] = S. cerevisiae deletion strains, locus YPR135W, strain CTF4, hits give low values

Measured: normalized growth

O=[N+]([O-])c1cccnc1Oc1ccc(Cl)cc1
active: S. cerevisiae deletion strains, locus YCL061C, strain MRC1, hits give low values 0.895 | [3] 0.875 | [7] 0.886 | [8] 0.543 | [10] 0.886 | [12] 0.657 | [15] 0.707 | [19] 0.919 | [21] 0.933 | [25] 0.613
inactive: [1] 0.94 | [2] 0.939 | [4] 0.973 | [5] 0.917 | [6] 0.977 | [9] 0.93 | [11] 0.933 | [13] 0.95 | [14] 0.789 | [16] 0.937 | [17] 0.954 | [18] 0.936 | [20] 0.858 | [22] 0.906 | [23] 0.959 | [24] 0.935 | S. cerevisiae strains, strain wild type, hits give low values 0.917

COc1ccc(Br)c(-c2nnc(-c3ccccc3[N+](=O)[O-])o2)c1
inactive: [1] 0.993 | [2] 1.01 | [3] 0.985 | [5] 0.943 | [6] 0.973 | [7] 1.02 | [8] 0.964 | [9] 1.02 | [10] 0.955 | [11] 0.975 | S. cerevisiae deletion strains, locus YKL190W, strain CNB1, hits give low values 1.01 | [12] 1.07 | [13] 1.02 | [14] 0.953 | [15] 1.06 | [16] 1 | [17] 1.01 | [18] 0.978 | S. cerevisiae deletion strains, locus YNL128W, strain TEP1, hits give low values 1.04 | [19] 1 | [20] 0.985 | [21] 1.01 | [22] 1 | [23] 0.953 | [24] 0.977 | [25] 1.07

O=[N+]([O-])c1ccc(Oc2c(Cl)cccc2Cl)c(Cl)c1Oc1c(Cl)cccc1Cl
inactive: [1] 0.98 | [2] 0.981 | [3] 0.95 | [4] 0.993 | [5] 0.992 | [6] 0.998 | [7] 0.984 | [8] 0.956 | [9] 1.04 | [10] 0.961 | [11] 1.04 | [12] 0.902 | [13] 0.991 | [14] 0.976 | [15] 0.949 | [16] 1.01 | [17] 1 | [18] 1.01 | S. cerevisiae deletion strains, locus YMR307W, strain GAS1, hits give low values 1.02 | [19] 0.986 | [20] 0.953 | [21] 0.987 | [22] 0.969 | [23] 1 | [24] 0.961 | [25] 0.901
